# Data taken from PubChem BioAssay (NCATS).
# Records with an inconclusive call do not appear. Activity calls are given as the source filed them. The call rests on the fitted dose curve; in most records, active means well fitted activation curve with a large enough effect; inconclusive means small, poorly fitted or top-dose-only effect; inactive means flat fitted curve, though single readings scatter. Where a SMILES comes first, the peptide text is derived from it.
# Test: Primary redox qHTS assay for identification of artifact compounds. (AID 1845223)
# Settings: Amplex Red/HRP redox cycling with DTT, fluorescence; series mostly up to 53.8 µM; redox activity (% of DA3003): at the top concentration
# Text: PI: Alexander Tropsha Ph.D.
# UNC Eshelman School of Pharmacy
# University of North Carolina, Chapel Hill, North Carolina
# Hits from high-throughput screening (HTS) of chemical libraries are often false positives due to their interference with the assay detection technology. In response to this problem, we generated the largest publicly available library of chemical liabilities and developed a free webtool to predict HTS artifacts, both of which are described herein. More specifically, we generated, curated, and integrated HTS datasets for thiol reactivity, redox activity, and luciferase (firefly and nano) activity. Using these curated datasets, we developed and validated several Quantitative Structure-Interference Relationship (QSIR) models to predict nuisance behavior. […] These models were employed for virtual profiling of the National Center for Advancing Translational Science's (NCATS) in-house library, and 256 compounds for each assay were selected for the experimental validation of nuisance behavior. The BA for these external predictions ranged from 58 to 78% for compounds within the applicability domains of the models. […] The models developed in this study, along with aggregation models previously developed by our group (SCAM Detective) were implemented in "Liability Predictor," an online tool which may be used as part of chemical library design or for triaging HTS hits. Both the models and the curated datasets are publicly available at https://liability.mml.unc.edu/.
# SEQUENCE No. (e.g., 1, 2, 3, etc.); […] (e.g., Cells, Incubation, Reagent, etc.); VALUE; DESCRIPTION.
# 1; Reagent; 3 uL; Amplex Red and HRP mixture.
# 2; Compounds and control; 16 nL; Kalypsis pin tool (Wako USA) equipped with a 1536-well pin head. […]
# 6; Detection; Fluorescence, ViewLux microplate reader, 525 nm excitation, 598 nm emission.
# NOTES (numbers refer to Sequence numbers above)
# 1. 3 uL of a mixture containing Amplex Red (25 uM final concentration) and horseradish peroxidase (HRP; 250 mU/mL final concentration) in assay buffer (HBSS) was dispensed into all wells of a 1536-well assay plate (solid-bottom black plate; Greiner Bio One, Monroe, NC).
# 2. A Wako Pin-tool (Wako Automation, Richmond, VA) was used to transfer 16 nL of compounds (consisting of 7-plates in qHTS format, final concentration range 18.3 nM to 114 uM) or control DA3003 (final concentration range 1.22 nM to 40 uM).
# 3. 15 min. incubation at room temperature protected from light.
# 4. 1 uL of DTT (prepared fresh; final concentration 250 uM) was dispensed for a final assay volume of 4 uL.
# 5. Plates were centrifuged (121xg, 15 seconds) and incubated for 30 minutes at room temperature protected from light.
# 6. Samples were read for fluorescence (Ex/Em = 525(20)/598(25) nm) on a ViewLux CCD imager (PerkinElmer). Data were normalized to DMSO (0% activity) and DA3003 (10 uM final concentration; 100% activity) and the resulting percent inhibition data were fitted to a 4-parameter Hill equation using NCATS in-house software.
row,Compound,redox activity (% of DA3003)
1,C/C=C(\C)C(=O)O[C@@H]1CC2[C@@H](CC=C3C[C@@H](O[C@H]4C[C@H](OC)[C@H](O[C@H]5C[C@H](OC)[C@H](O[C@H]6C[C@H](OC)[C@H](O[C@H]7C[C@@H](OC)[C@H](O[C@@H]8O[C@H](CO)[C@@H](O)[C@H](O)[C@H]8O)[C@@H](C)O7)[C@@H](C)O6)[C@@H](C)O5)[C@@H](C)O4)CC[C@@]32C)[C@@]2(O)CC[C@H](C(C)=O)[C@@]12C (stereo not given in full),-9.41% [at 11.5 µM] (inactive)
2,COc1c2c(c(C)c3c1C(=O)OC3)O[C@@]1(C)C[C@@H](O)[C@]34O[C@](OC)(CC[C@]3(C)[C@H]1C2)OC4(C)C,-9.89% [at 25.6 µM] (inactive)
3,CC1=C2[C@@H]([C@H](C)CC[C@H]2/C=C(\C)C(=O)O)[C@H](O)C1,-16.4% (inactive)
4,CCOc1cc2ncc(C#N)c(Nc3ccc(OCc4ccccn4)c(Cl)c3)c2cc1NC(=O)/C=C/CN(C)C,-4.96% [at 25.6 µM] (inactive)
5,CC(/C=C/C1(O)C(C)CC(O)CC1(C)C)OC1OC(CO)C(O)C(O)C1O (stereo not given),-13.9% (inactive)
6,C/C=C(\C)C(=O)O[C@@H](C)[C@H]1CC[C@]2(O)C3CCC4C[C@@H](OC5CC(OC)C(OC6CC(OC)C(OC7CC(OC)C(OC8OC(C)C(OC9OC(CO)C(O)C(O)C9O)C(OC)C8O)C(C)O7)C(C)O6)C(C)O5)CC[C@]4(C)C3[C@H](O)[C@@H](O)[C@]12C (stereo not given in full),14% [at 11.5 µM] (inactive)
7,CC(=O)OC[C@@]12[C@H](O)C[C@]3(C)C(=CCC4[C@@]5(C)CC[C@H](O[C@@H]6O[C@H](C(=O)O)[C@@H](O[C@@H]7O[C@H](CO)[C@@H](O)[C@H](O)[C@H]7O)[C@H](O)[C@H]6O[C@@H]6O[C@H](CO)[C@@H](O)[C@H](O)[C@H]6O)[C@](C)(CO)C5CC[C@]43C)[C@@H]1CC(C)(C)[C@@H](OC(C)=O)[C@@H]2O (stereo not given in full),7.21% [at 11.5 µM] (inactive)
8,C=C1[C@@H]2[C@H]3OC(=O)C(=C)[C@@H]3CC[C@@](C)(O)[C@@H]2C[C@@H]1O[C@@H]1O[C@H](CO)[C@@H](O)[C@H](O)[C@H]1O,-9.45% [at 25.6 µM] (inactive)
9,CC(=O)OCC(=O)O[C@@H]1[C@H]2[C@@H](OC(=O)c3ccccc3)[C@@H](C)C[C@]2(O)[C@H](OC(C)=O)C2(C)[C@H]3CC(C)(C)C(=O)[C@@H]3CC1(OC(C)=O)[C@@H]2OC(C)=O (stereo not given in full),-1.73% [at 25.6 µM] (inactive)
10,CC(=O)OCC1=C[C@H](O)[C@@H]2C(C(=O)O)=CO[C@@H](O[C@@H]3O[C@H](CO)[C@@H](O)[C@H](O)[C@H]3O)[C@H]12,-17.3% [at 25.6 µM] (inactive)
11,COC1C=C([C@@H]2CC=C3[C@@]4(C)C(CC[C@]32C)[C@@]2(C)C=CC(=O)C(C)(C)C2C[C@H]4OC(C)=O)C(=O)O1 (stereo not given in full),7.14% [at 25.6 µM] (inactive)
12,Cn1c(=O)c2nc(/C=C/c3cccc(Cl)c3)n(C)c2n(C)c1=O,0.239% [at 114 µM] (inactive)
13,C=C1CCC2C(C)(CO[C@@H]3O[C@H](CO)[C@@H](O)[C@H](O)[C@H]3O)C(O)CCC2(C)C1C(=O)CC1=CCOC1=O (stereo not given in full),-6.42% [at 25.6 µM] (inactive)
14,C[C@@H]1C(=O)O[C@H]2CC34[C@H]5C[C@@H](C(C)(C)C)C36[C@@H](OC(=O)[C@@H]6O)O[C@@]4(C(=O)O5)[C@]21O (stereo not given in full),-16.1% [at 25.6 µM] (inactive)
15,C=C1CCC2(OC1)OC1CC3C4CC=C5CC(O)CC(O[C@@H]6OC[C@@H](O)[C@H](O)[C@H]6O)C5(C)C4CCC3(C)C1(O)C2C (stereo not given in full),-3.33% [at 25.6 µM] (inactive)
16,CC[C@@H](c1ccc(F)c(F)c1)n1c(C(=O)OC)c(-c2ccno2)[nH]c1=S,-3.21% (inactive)
17,COC(=O)C1C(CC(C)=O)C=CC(O)C12Oc1cc(C)cc(O)c1C2=O (stereo not given),15.4% (inactive)
18,COc1ccc(/C=C/C(=O)O[C@H]2[C@@H]3C=CO[C@@H](O[C@@H]4O[C@H](CO)[C@@H](O)[C@H](O)[C@H]4O)[C@@H]3[C@@]3(CO)O[C@@H]23)cc1O,9.02% [at 25.6 µM] (inactive)
19,Cc1cc(C)c(S(=O)(=O)N(Cc2ccc(-c3cccc(S(C)(=O)=O)c3)cc2)Cc2ccc(C(F)(F)F)o2)c(C)c1,-7.18% (inactive)
20,C=C1CC[C@@H]2[C@](C)(CC[C@H](O)[C@@]2(C)CCC=C(C)C)[C@@H]1Cc1c[nH]c2ccccc12,-7.23% [at 25.6 µM] (inactive)

row,Compound,redox activity (% of DA3003)
1,C[C@@H](O)[C@H](N)C(=O)N1CCC[C@H]1C(=O)N1CCC[C@H]1C(=O)N[C@H](C(N)=O)[C@@H](C)O (H-TPPT-NH2),17.6% [at 11.5 µM] (inactive)
2,CC1(CO)CC[C@]2(C(=O)O[C@@H]3O[C@H](CO)[C@@H](O)[C@H](O)[C@H]3O)CC[C@]3(C)C(=CCC4[C@@]5(C)CC[C@H](O[C@@H]6O[C@H](C(=O)O)[C@@H](O)[C@H](O)[C@H]6O)C(C)(C)C5CC[C@]43C)C2C1 (stereo not given in full),19.9% [at 11.5 µM] (inactive)
3,C=C1C(=O)OC2CC(C)=C(C(C)CCCO[C@@H]3O[C@H](CO)[C@@H](O)[C@H](O)[C@H]3O)C(O)C12 (stereo not given in full),-18.4% [at 25.6 µM] (inactive)
4,COc1ccc2c(c1O)OC[C@H]1c3ccc(O)cc3O[C@@H]21,-2.6% (inactive)
5,CC(/C=C/C1(O)C(C)(C)CC(O)CC1(C)O)OC1OC(CO)C(O)C(O)C1O (stereo not given),-14.9% [at 25.6 µM] (inactive)
6,C/C(=C\CCC(C)(O)c1ccc(C)cc1)C(=O)O (stereo not given),17.8% (inactive)
7,CC(=O)OC1C=C(C(=O)O)C2(CO)CCC(C)C(C)(CCc3ccoc3)C2C1 (stereo not given),4.91% [at 25.6 µM] (inactive)
8,CCC(CC)n1ccc2c(C(=O)NCc3c(C)cc(C)[nH]c3=O)cc(C#N)cc21,-5.95% (inactive)
9,CCOc1c2c(c(OCC)c3ccccc13)C(=O)N(c1ccc(CC(=O)NS(=O)(=O)c3ccccc3)cc1)C2,-0.704% (inactive)
10,C=C[C@@]1(C)CC(=O)C2[C@](C)(O1)[C@@H](OC(C)=O)[C@@H](O)[C@H]1C(C)(C)CCC[C@]21C (stereo not given in full),11% [at 11.5 µM] (inactive)
11,CCC[C@@H]1C[C@@H](C(=O)N[C@@H]([C@H]2O[C@H](SC)[C@H](O)[C@@H](O)[C@@H]2O)[C@@H](C)O)N(C)C1,-2.67% (inactive)
12,CN(C)C/C=C/C(=O)Nc1ccc(C(=O)Nc2cccc(Nc3ncc(Cl)c(-c4c[nH]c5ccccc45)n3)c2)cc1,-7.62% (inactive)
13,CC(C)[C@H]1CCC(CO)=C[C@@H]1/C=C(\CO)C(=O)O,-11.5% (inactive)
14,C[C@@H]1O[C@@H](O[C@H]2[C@H](O[C@H]3CC[C@@]4(C)C(CC[C@]5(C)C4CC=C4[C@@H]6CC(C)(C)CC[C@]6(C(=O)O)CC[C@]45C)[C@]3(C)CO)OC[C@H](O)[C@@H]2O)[C@H](O)[C@H](O[C@@H]2OC[C@@H](O)[C@H](O)[C@H]2O)[C@H]1O (stereo not given in full),0.416% [at 11.5 µM] (inactive)
15,COC(=O)C12C(=O)C(C)=C(O)C1(C)C(C)=CC1C34CCC(OC3=O)C(C)(C)C4CCC12C (stereo not given),-14.2% [at 25.6 µM] (inactive)
16,NC(=O)c1cccc(-c2cc(O)cc(OC(=O)NC3CCCCC3)c2)c1,8.8% [at 25.6 µM] (inactive)
17,NC(=O)[C@H]1CCCCc2c1[nH]c1ccc(Cl)cc21,-2.97% [at 25.6 µM] (inactive)
18,O=C(O)C[C@H](O)C[C@H](O)/C=C/c1c(C2CC2)nc2ccccc2c1-c1ccc(F)cc1,15.3% (inactive)
19,C=C1C(=O)OC2/C=C(\C)CC/C=C(\C(=O)O)CC/C=C(\C)CCC12 (stereo not given),-0.589% (inactive)
20,NCc1c[nH]c(=S)n1C1CCc2c(F)cc(F)cc2C1 (stereo not given),-3.81% (inactive)
